In PubChem BioAssay (NCI) one finds growth data, which are given here for eight molecules.

Test systems include SK-MEL-2 melanoma; EKVX NSCLC; SN12C renal; UO-31 renal; TK-10 renal; ACHN renal; CAKI-1 renal; A498 renal; CCRF-CEM leukemia; MOLT-4 leukemia; SR leukemia; RPMI-8226 leukemia; OVCAR-8 ovarian; OVCAR-5 ovarian; OVCAR-4 ovarian; SK-OV-3 ovarian; IGROV1 ovarian; OVCAR-3 ovarian; HS 578T breast; NCI/ADR-RES ovarian.
Holding throughout (assay): NCI-60 one-dose screen, 48 h (100 = growth as untreated, 0 = no growth, -100 = all killed)
Common to all, as to conditions: 10 µM unless noted

SMILES strings stand for the structures. About 83,000 compounds went through this panel and 20% of them were active in at least one assay; those are over-represented in the sample as a whole.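 Cells were grown in 96-well plates and exposed to the test compound at a single concentration for 48 hours; results are reported as percent growth, with values below 10 considered active.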 A number with no mark means an inactive call. The source made the active and inactive calls.

Take `CC1(C)CCC[C@]23C(=O)O[C@](O)(C(=O)C4=C[C@@](C)(/C=C/CCCc5ccc6ccc7cccc8ccc5c6c78)CC[C@@]42O)[C@@H]13`: the growth with SK-MEL-2 melanoma is -61.8% (active); with EKVX NSCLC it was -84.9% (active); in the assay on SN12C renal, -94.4% (active); with UO-31 renal, -97.1% (active); in the assay with TK-10 renal, -88.7% (active); in the assay on ACHN renal, -100% (active). In addition, the growth in the assay on CAKI-1 renal is -98.5% (active); in the assay with A498 renal, -87.9% (active); in the assay with CCRF-CEM leukemia, 0.0961% (active); in the assay with MOLT-4 leukemia it was 9.46% (active); in the assay with SR leukemia, 9% (active); with RPMI-8226 leukemia it was -21.4% (active). Besides, the growth with OVCAR-8 ovarian was -34.2% (active); with OVCAR-5 ovarian, -75.7% (active); in the assay on OVCAR-4 ovarian, -92.3% (active); in the assay with SK-OV-3 ovarian it was -66.2% (active); in the assay on IGROV1 ovarian, -83% (active); in the assay with OVCAR-3 ovarian it was -82% (active). Besides, the growth in the assay with HS 578T breast was -7.13% (active); in the assay with NCI/ADR-RES ovarian it was -18.7% (active).

Regarding `CCNCCNc1c(C)c(-c2ccc(C(F)(F)F)cc2)c(C#N)c2nc3ccccc3n12`, the growth is 102% in the assay with SK-MEL-2 melanoma; 92.4% with EKVX NSCLC; 67.2% with SN12C renal; 79.1% in the assay with UO-31 renal; 109% in the assay with TK-10 renal; 82.5% with ACHN renal. The growth is 92.3% in the assay on CAKI-1 renal; 69.6% in the assay on A498 renal; 86.9% in the assay on CCRF-CEM leukemia; 90.9% in the assay with MOLT-4 leukemia; -0.902% (active) with SR leukemia; 86.4% in the assay with RPMI-8226 leukemia. Also, the growth in the assay with OVCAR-8 ovarian was 95.3%; in the assay on OVCAR-5 ovarian, 104%; with OVCAR-4 ovarian, 88.2%; with SK-OV-3 ovarian, 111%; with IGROV1 ovarian, 78.9%; in the assay with OVCAR-3 ovarian, 96.4%. Further, the growth is 90.8% in the assay with HS 578T breast and 101% in the assay on NCI/ADR-RES ovarian.

As for `CC(C)n1nc(-c2ccc3oc(N)nc3c2)c2c(N)ncnc21`, the growth was -19.5% (active) with SK-MEL-2 melanoma; -27.2% (active) with EKVX NSCLC; 3.13% (active) in the assay with SN12C renal; -20.9% (active) with UO-31 renal; -30.4% (active) with TK-10 renal; -14% (active) with ACHN renal. Moreover, the growth in the assay on CAKI-1 renal is 2.4% (active); with A498 renal, -50.4% (active); in the assay on CCRF-CEM leukemia it was 11.7%; in the assay on MOLT-4 leukemia it was 6.39% (active); in the assay on SR leukemia, 9.35% (active); with RPMI-8226 leukemia it was -6.46% (active). The growth is -17.5% (active) in the assay on OVCAR-8 ovarian; -9.99% (active) in the assay on OVCAR-5 ovarian; -32.2% (active) in the assay with OVCAR-4 ovarian; -32.6% (active) in the assay with SK-OV-3 ovarian; -27.3% (active) in the assay on IGROV1 ovarian; -6.08% (active) with OVCAR-3 ovarian. In addition, the values for the growth with HS 578T breast and with NCI/ADR-RES ovarian were -35.8% (active) and -20.6% (active), respectively.

For the molecule `Cc1ccc(C23CCC(=O)N2CCc2cncn23)cc1` (stereo not given), the growth in the assay on SK-MEL-2 melanoma is 107%; in the assay on EKVX NSCLC, 104%; in the assay on SN12C renal, 99%; in the assay on UO-31 renal, 96.8%; in the assay on TK-10 renal, 91.7%; in the assay on ACHN renal, 105%. The growth in the assay with CAKI-1 renal was 107%; in the assay with A498 renal it was 96.8%; with CCRF-CEM leukemia, 95.1%; with MOLT-4 leukemia, 104%; with SR leukemia it was 126%; with RPMI-8226 leukemia, 100%. Moreover, the growth is 97.2% in the assay with OVCAR-8 ovarian; 96.3% in the assay with OVCAR-5 ovarian; 108% in the assay on OVCAR-4 ovarian; 92.8% in the assay with SK-OV-3 ovarian; 93.6% with IGROV1 ovarian; 113% in the assay with OVCAR-3 ovarian. The growth was 101% in the assay with HS 578T breast and 107% in the assay on NCI/ADR-RES ovarian.

`O=c1cc(-c2nccc3c2[nH]c2ccccc23)c2cc(Cl)ccc2o1`: the growth in the assay with SK-MEL-2 melanoma is 30.2%; with EKVX NSCLC it was 62.1%; in the assay on SN12C renal it was 62.4%; in the assay with UO-31 renal, 58.1%; with TK-10 renal, 85.3%; in the assay with ACHN renal, 47.3%. The growth with CAKI-1 renal was 54.6%; in the assay with A498 renal, 31.8%; in the assay on CCRF-CEM leukemia, 31.2%; in the assay with MOLT-4 leukemia it was 44.3%; with SR leukemia, 15.2%; in the assay on RPMI-8226 leukemia it was 39.3%. Also, the growth is 54.4% in the assay on OVCAR-8 ovarian; 111% in the assay with OVCAR-5 ovarian; 56.6% with OVCAR-4 ovarian; 41.3% with SK-OV-3 ovarian; 61.3% with IGROV1 ovarian; 7.46% (active) in the assay with OVCAR-3 ovarian. In addition, the growth in the assay on HS 578T breast was 37.3%; with NCI/ADR-RES ovarian it was 33.4%.

Take `COc1ccc(C(=O)/C=C/c2ccc(Cl)cc2)cc1S(N)(=O)=O`: the growth is 80.3% in the assay with SK-MEL-2 melanoma; 87.3% in the assay with EKVX NSCLC; 15.4% with SN12C renal; 33.1% in the assay with UO-31 renal; 70% in the assay with TK-10 renal; 58.4% with ACHN renal. Moreover, the growth in the assay with CAKI-1 renal is 74.9%; in the assay on A498 renal, 84.6%; in the assay with CCRF-CEM leukemia it was -18.3% (active); with MOLT-4 leukemia it was -5.39% (active); in the assay on SR leukemia, -10.3% (active); with RPMI-8226 leukemia, -31.7% (active). In addition, the growth was 11.5% in the assay with OVCAR-8 ovarian; 78.8% in the assay on OVCAR-5 ovarian; 102% with OVCAR-4 ovarian; 83.1% in the assay on SK-OV-3 ovarian; 16.6% in the assay with IGROV1 ovarian; 61.9% with OVCAR-3 ovarian. Moreover, the results for the growth with HS 578T breast and with NCI/ADR-RES ovarian were 91.5% and 74.9%, respectively.

Turning to `CN(CCNc1ccc(C(=N)N)cc1)c1ccc(C(=N)N)cc1`, the growth with SK-MEL-2 melanoma was 90.4%; in the assay on EKVX NSCLC, 84.1%; with SN12C renal it was 39.3%; in the assay on UO-31 renal it was 88.3%; in the assay with TK-10 renal, 94.1%; in the assay on ACHN renal it was 78.4%. The growth in the assay with CAKI-1 renal is 62%; in the assay on A498 renal, 57.7%; with CCRF-CEM leukemia, 7.18% (active); with MOLT-4 leukemia, 87.6%; in the assay on SR leukemia, 66.7%; with RPMI-8226 leukemia, 72.2%. The growth is 80.8% in the assay with OVCAR-8 ovarian; 92% in the assay with OVCAR-5 ovarian; 96.2% in the assay with OVCAR-4 ovarian; 119% in the assay on SK-OV-3 ovarian; 36.7% in the assay on IGROV1 ovarian; 91.4% with OVCAR-3 ovarian. Besides, the figures for the growth in the assay on HS 578T breast and with NCI/ADR-RES ovarian were 101% and 97.1%, respectively.

For `O=C1NCCN1/N=C/c1c(Cl)n(Cc2ccc(Cl)cc2)c2ccccc12`, the growth with SK-MEL-2 melanoma is 91.7%; in the assay on EKVX NSCLC, 88.9%; with SN12C renal it was 85.8%; with UO-31 renal, 72.4%; with TK-10 renal, 90.8%; in the assay with ACHN renal, 94.4%. Besides, the growth is -18.9% (active) in the assay on CAKI-1 renal; -85.5% (active) with A498 renal; 89% with CCRF-CEM leukemia; 65.6% with MOLT-4 leukemia; 78.4% in the assay on SR leukemia; 82.6% in the assay with RPMI-8226 leukemia. For the same molecule, the growth is 78.7% in the assay with OVCAR-8 ovarian; 96.8% with OVCAR-5 ovarian; 79.1% in the assay with OVCAR-4 ovarian; 146% with SK-OV-3 ovarian; 24.9% with IGROV1 ovarian; 84.8% with OVCAR-3 ovarian. Besides, the growth is 90.3% in the assay on HS 578T breast and 90.8% in the assay on NCI/ADR-RES ovarian.
